# Measured potencies and affinities stand elsewhere. Active and inactive are the calls of the source.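 The calls were made as follows: active = fluorescent signal decreased by at least 40%; inconclusive = no clear call, values can overlap the other calls; inactive = the rest, including activity opposite to the expected direction.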
# Assay: inhibition of fibronectin matrix deposition – AH1F cells, Alexa488-fibronectin fluorescence, cherry-pick, set 2, dose response (AID 1117283);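 also: AH1F fibroblasts given Alexa488-labelled fibronectin at 24 nM final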
# Conditions: AH1F fibroblasts, overnight; series mostly up to 35 µM
row,Compound,outcome
1,Cc1ccc(Nc2nnc(SCc3ccccc3)s2)cc1,inactive
2,O=C(c1cccnc1)N1C[C@H]2[C@@H](c3ccccc31)[C@H](CO)N2CC1CCCC1,inactive
3,CCOC(=O)c1nnn(-c2ccc(OC)cc2)c1N,inactive
4,Cc1cc(C)c(S(=O)(=O)Nn2cnnc2)c(C)c1,inactive
5,CO[C@H]1CN(C)C(=O)c2ccc(NC(=O)c3ccc(-c4ccccc4)cc3)cc2OC[C@H](C)NC[C@@H]1C,inactive
6,O=S(=O)(c1cccc(F)c1)N1CC[C@@H]2[C@H](CO)Nc3ccc(-c4cccc(F)c4)cc3[C@@H]21,inactive
7,O=C(CC1Nc2ccccc2NC1=O)Nc1ccc2c(c1)OCO2 (stereo unspecified),inactive
8,Cc1ccn2cc(-c3ccc(NC(=O)c4ccco4)cc3)nc2c1,inactive
9,CO[C@@H]1CN(C)C(=O)c2ccc(NC(=O)c3ccc(-c4ccccc4)cc3)cc2OC[C@@H](C)NC[C@H]1C,inactive
10,O=C(CSc1nc2ncc(Cl)cc2[nH]1)c1c[nH]c2ccccc12,inactive
11,CO[C@@H]1CN(C)C(=O)c2ccc(NC(=O)Nc3ccc(Cl)c(Cl)c3)cc2OC[C@@H](C)NC[C@@H]1C,inactive
12,N#C[C@@H]1[C@H](c2ccccc2C2=CCCCC2)[C@@H](CO)N1S(=O)(=O)c1ccccc1,inactive
13,CC(C)CNC(=O)c1coc(=O)c(Br)c1,inactive
14,CO[C@H]1CN(C)C(=O)c2ccc(NC(=O)c3ccc(-c4ccccc4)cc3)cc2OC[C@@H](C)NC[C@H]1C,inactive
15,CO[C@@H]1CN(C)C(=O)c2ccc(NC(=O)c3ccc(-c4ccccc4)cc3)cc2OC[C@H](C)NC[C@@H]1C,inactive
16,COc1cccc(-c2ccc3c(c2)[C@@H]2[C@@H](CCN2S(=O)(=O)c2cccc(OC)c2)[C@H](CO)N3)c1,inactive
17,CO[C@@H]1CN(C)C(=O)c2ccc(NC(=O)c3ccc(-c4ccccc4)cc3)cc2OC[C@@H](C)NC[C@@H]1C,inactive
18,C[C@H]1CN([C@@H](C)CO)C(=O)c2cc(NC(=O)C3CCCCC3)ccc2O[C@@H]1CN(C)Cc1ccc(-c2ccccc2)cc1,inactive

row,Compound,outcome
1,CCN(Cc1ccncc1)C(=O)c1ccc2c(c1)S(=O)(=O)c1ccccc1C2=O,inactive
2,C[C@H]1CN([C@@H](C)CO)C(=O)c2cc(NC(=O)C3CCCCC3)ccc2O[C@H]1CN(C)Cc1ccc(-c2ccccc2)cc1,inactive
3,CO[C@@H]1CN(C)C(=O)c2cc(NC(=O)Nc3cc(Cl)cc(Cl)c3)ccc2OC[C@H](C)NC[C@H]1C,inactive
4,CC1CN(C(=O)c2cc3c(=O)n4ccccc4nc3n2C)CC(C)O1 (stereo unspecified),inactive
5,C[C@@H]1CN([C@@H](C)CO)C(=O)c2cc(-c3ccncc3)cnc2O[C@@H]1CN(C)C(=O)Cc1cccnc1,inactive
6,COc1ccc(-c2oc3ncnc(NCCCN4CCOCC4)c3c2-c2ccc(OC)cc2)cc1,inactive
7,O=S(=O)(c1ccccc1F)N1CC[C@@H]2[C@H]1c1cc(-c3cccc(F)c3)ccc1N[C@@H]2CO,inactive
8,O=C(OCC(O)C(O)COC(=O)c1ccccc1)c1ccccc1 (stereo unspecified),inactive
9,C[C@H](CO)N1C[C@H](C)[C@H](CN(C)Cc2ccc(-c3ccccc3)cc2)Oc2ccc(NC(=O)CCCN(C)C)cc2C1=O,inactive
10,N#C[C@@H]1[C@H](c2ccccc2C2=CCCCC2)[C@H](CO)N1S(=O)(=O)c1ccccc1,inactive
11,O=C(Nc1ccccc1F)N1C[C@@H]2[C@H](c3ccccc31)[C@H](CO)N2C(=O)C1CCOCC1,inactive
12,CO[C@H]1CN(C)C(=O)c2cc(NC(=O)Nc3cc(Cl)cc(Cl)c3)ccc2OC[C@@H](C)NC[C@@H]1C,inactive
13,CO[C@@H]1CN(C)C(=O)c2cc(NC(=O)Nc3ccc(Cl)c(Cl)c3)ccc2OC[C@H](C)NC[C@@H]1C,inactive
14,COC(=O)c1cn(CC(=O)NCc2ccco2)c2ccccc12,inactive
15,O=C(Nc1cc(Sc2nc3ccccc3s2)cc([N+](=O)[O-])c1)c1ccccc1F,inactive
16,CO[C@H]1CN(C)C(=O)c2ccc(NC(=O)c3ccc(-c4ccccc4)cc3)cc2OC[C@@H](C)NC[C@@H]1C,inactive
17,CC1OC(CC(=O)O)CC2=C1C(=O)c1c(O)cccc1C2=O (stereo unspecified),inactive
18,C[C@@H]1CN([C@@H](C)CO)C(=O)c2cc(-c3ccccc3)cnc2O[C@@H]1CN(C)C(=O)c1cccc(F)c1,inactive
